The text below walks through data of ChEMBL document CHEMBL1961873, “Compounds: GSK PKIS; Assays: Nanosyn kinase panel” (2012).

Test [1] addresses Serine/threonine-protein kinase MARK2 (Homo sapiens) (UniProt Q7KZI7). The settings on record: at 1 µM.
The target in test [2] is PAS domain-containing serine/threonine-protein kinase (Homo sapiens) (UniProt Q96RG2). The settings on record: at 0.1 µM.
For test [3] the target is unchanged. The settings on record: at 1 µM.
The target of test [4] is Phosphorylase b kinase gamma catalytic chain, skeletal muscle/heart isoform (Homo sapiens) (UniProt Q16816). The settings on record: at 0.1 µM.
For test [5] the target is unchanged. The settings on record: at 1 µM.
For test [6], the target named is T1, Phosphorylase b kinase gamma catalytic chain, liver/testis isoform (Homo sapiens) (UniProt P15735).
T1 sequence (whole entry): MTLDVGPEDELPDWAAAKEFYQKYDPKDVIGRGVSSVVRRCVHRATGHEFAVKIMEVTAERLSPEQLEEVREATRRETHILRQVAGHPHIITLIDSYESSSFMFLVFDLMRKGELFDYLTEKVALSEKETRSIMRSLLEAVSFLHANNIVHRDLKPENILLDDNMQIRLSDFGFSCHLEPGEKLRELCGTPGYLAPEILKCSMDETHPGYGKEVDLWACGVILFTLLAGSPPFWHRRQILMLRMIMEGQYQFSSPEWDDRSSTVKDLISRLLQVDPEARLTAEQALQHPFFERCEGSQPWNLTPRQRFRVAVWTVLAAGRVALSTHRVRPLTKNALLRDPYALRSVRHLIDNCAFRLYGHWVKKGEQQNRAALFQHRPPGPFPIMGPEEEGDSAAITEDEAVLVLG
The settings on record: at 0.1 µM.

Test [7] addresses T1, Phosphorylase b kinase gamma catalytic chain, liver/testis isoform (Homo sapiens). The settings on record: at 1 µM.
Test [8] concerns the target Serine/threonine-protein kinase pim-1 (Homo sapiens) (UniProt P11309). The settings on record: at 0.1 µM.
The target is the same in test [9]. The settings on record: at 1 µM.
Test [10] addresses Serine/threonine-protein kinase pim-2 (Homo sapiens) (UniProt Q9P1W9). The settings on record: at 0.1 µM.

Structures are written as SMILES.

Chain of PAS domain-containing serine/threonine-protein kinase (Homo sapiens) (Q96RG2 whole entry, the tested form may be a part): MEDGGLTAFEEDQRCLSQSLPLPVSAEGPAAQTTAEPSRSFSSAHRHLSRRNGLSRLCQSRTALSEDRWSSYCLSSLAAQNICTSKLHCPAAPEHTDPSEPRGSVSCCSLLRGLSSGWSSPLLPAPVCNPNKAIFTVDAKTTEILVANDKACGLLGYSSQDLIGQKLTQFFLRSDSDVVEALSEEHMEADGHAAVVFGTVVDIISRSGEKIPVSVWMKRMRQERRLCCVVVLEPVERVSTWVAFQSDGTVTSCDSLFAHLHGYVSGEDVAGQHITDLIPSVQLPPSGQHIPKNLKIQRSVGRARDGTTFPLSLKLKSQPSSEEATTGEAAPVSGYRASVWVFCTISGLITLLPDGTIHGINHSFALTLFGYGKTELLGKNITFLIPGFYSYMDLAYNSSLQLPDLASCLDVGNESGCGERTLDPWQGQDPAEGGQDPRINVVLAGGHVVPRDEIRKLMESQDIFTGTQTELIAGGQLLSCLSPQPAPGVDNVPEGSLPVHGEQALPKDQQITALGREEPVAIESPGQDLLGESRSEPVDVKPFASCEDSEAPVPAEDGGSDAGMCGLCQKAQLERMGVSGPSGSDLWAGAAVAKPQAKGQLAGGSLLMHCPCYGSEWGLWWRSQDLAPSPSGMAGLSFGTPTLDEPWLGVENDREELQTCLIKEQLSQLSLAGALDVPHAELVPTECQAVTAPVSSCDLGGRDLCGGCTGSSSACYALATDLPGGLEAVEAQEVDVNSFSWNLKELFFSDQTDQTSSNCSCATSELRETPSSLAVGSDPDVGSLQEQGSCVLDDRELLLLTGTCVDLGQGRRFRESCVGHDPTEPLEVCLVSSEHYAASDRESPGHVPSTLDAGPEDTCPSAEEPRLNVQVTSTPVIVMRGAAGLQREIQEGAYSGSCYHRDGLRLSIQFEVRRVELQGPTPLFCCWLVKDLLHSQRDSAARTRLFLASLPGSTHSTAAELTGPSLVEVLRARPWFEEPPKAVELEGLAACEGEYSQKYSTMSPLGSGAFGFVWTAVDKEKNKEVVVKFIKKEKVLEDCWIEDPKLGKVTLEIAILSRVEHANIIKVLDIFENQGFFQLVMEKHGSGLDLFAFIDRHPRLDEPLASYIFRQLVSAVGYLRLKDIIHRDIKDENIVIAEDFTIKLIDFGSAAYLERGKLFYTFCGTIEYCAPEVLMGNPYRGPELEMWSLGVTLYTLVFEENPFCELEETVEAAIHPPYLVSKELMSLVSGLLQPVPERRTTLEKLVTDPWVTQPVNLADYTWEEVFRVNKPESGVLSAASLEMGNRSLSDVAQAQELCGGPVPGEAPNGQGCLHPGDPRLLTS
Chain of Phosphorylase b kinase gamma catalytic chain, skeletal muscle/heart isoform (Homo sapiens) (Q16816 whole entry, looked up, canonical isoform): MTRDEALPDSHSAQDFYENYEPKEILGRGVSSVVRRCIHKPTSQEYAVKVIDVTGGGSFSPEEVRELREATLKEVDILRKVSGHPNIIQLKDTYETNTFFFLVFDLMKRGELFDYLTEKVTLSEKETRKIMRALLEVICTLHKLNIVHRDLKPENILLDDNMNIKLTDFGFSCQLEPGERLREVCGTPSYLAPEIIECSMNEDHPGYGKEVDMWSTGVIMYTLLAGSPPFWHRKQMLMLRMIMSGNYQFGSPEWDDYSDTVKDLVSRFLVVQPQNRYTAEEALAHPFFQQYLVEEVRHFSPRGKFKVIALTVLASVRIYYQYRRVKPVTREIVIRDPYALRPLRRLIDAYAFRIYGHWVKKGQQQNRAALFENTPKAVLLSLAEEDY
Chain of Serine/threonine-protein kinase MARK2 (Homo sapiens) (Q7KZI7 whole entry, the tested form may be a part): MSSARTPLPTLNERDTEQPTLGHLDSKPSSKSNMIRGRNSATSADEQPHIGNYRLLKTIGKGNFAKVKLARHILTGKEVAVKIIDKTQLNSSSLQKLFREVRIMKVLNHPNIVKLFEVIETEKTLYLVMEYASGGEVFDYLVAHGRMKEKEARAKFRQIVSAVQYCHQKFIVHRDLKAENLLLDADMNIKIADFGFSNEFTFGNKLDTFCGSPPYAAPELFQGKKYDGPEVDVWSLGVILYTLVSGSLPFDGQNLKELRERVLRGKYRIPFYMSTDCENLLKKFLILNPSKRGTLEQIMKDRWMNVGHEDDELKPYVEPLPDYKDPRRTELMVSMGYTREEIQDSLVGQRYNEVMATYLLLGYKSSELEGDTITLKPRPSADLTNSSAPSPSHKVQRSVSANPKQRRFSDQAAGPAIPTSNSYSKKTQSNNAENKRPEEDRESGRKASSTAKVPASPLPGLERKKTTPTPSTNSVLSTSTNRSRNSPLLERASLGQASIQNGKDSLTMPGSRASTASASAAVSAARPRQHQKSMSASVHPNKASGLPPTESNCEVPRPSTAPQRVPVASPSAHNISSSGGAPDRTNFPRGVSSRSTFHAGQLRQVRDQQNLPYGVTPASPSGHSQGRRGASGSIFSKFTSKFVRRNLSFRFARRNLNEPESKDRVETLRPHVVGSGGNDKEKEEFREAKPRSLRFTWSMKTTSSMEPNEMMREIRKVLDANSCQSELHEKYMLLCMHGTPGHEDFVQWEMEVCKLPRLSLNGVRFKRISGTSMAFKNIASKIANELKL
Chain of Serine/threonine-protein kinase pim-2 (Homo sapiens) (Q9P1W9 whole entry, looked up): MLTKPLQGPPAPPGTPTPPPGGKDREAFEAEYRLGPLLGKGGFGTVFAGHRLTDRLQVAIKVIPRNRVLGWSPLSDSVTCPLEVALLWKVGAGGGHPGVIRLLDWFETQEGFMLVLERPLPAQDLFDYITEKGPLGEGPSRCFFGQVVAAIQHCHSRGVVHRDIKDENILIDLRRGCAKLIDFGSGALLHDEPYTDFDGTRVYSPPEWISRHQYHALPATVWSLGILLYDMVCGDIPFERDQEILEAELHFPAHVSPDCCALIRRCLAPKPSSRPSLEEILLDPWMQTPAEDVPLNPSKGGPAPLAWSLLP
Chain of Serine/threonine-protein kinase pim-1 (Homo sapiens) (P11309 whole entry, looked up): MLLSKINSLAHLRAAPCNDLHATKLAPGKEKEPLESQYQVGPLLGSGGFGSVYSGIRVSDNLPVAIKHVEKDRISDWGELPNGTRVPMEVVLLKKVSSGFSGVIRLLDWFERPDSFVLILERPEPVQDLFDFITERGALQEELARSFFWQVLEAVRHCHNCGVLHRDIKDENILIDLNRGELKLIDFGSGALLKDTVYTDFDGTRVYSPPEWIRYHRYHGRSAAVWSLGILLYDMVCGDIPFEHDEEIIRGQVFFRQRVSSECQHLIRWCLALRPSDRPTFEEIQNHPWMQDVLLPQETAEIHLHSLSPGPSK

One may read the inhibition as the drop in the measured response relative to a control, in per cent. As to `COC(=O)c1sc(-n2cnc3cc(OC)c(OC)cc32)cc1OCc1ccccc1C(F)(F)F`, the inhibition in test [1] is 2.26%; in test [2], -1.52%; in test [3], -2.77%; in test [4], 4.45%; in test [5], 5.4%; in test [6], 4.03%. Moreover, the inhibition in test [7] came to 0.9%; in [8], 0.49%; in test [9] it was 1%; in [10], 0.49%.
As to `Clc1ccc(-c2nn3ncccc3c2-c2ccnc(Nc3ccccc3)n2)cc1`, the inhibition in test [1] was 0.63%; in [2], -0.14%; in [3], 0.05%; in [4] it was 1.22%; in [5] it was 3.66%; in test [6] it was 0.85%. Also, the inhibition in test [7] came out at 0.51%; in test [8] it was 0.13%; in test [9] it was 0.33%; in [10], 0.34%.
On to `COc1cccc(-n2ncc3c(N/N=C/c4ccc(F)cc4)ncnc32)c1`, for which the inhibition stood at 1.76% in [1]; 0.08% in test [2]; 0.35% in test [3]; 2.66% in [4]; 5.43% in [5]; 5.34% in test [6]. The inhibition in [7] was 6.87%; in test [8], 1.15%; in [9], 1.15%; in test [10] it was -0.5%.
For `Cc1ccc(O)cc1Nc1ccnc2cc(-c3ccccn3)ccc12`, the inhibition is 4.34% in test [1]; 0.71% in [2]; -0.05% in test [3]; 2.23% in test [4]; 9.36% in test [5]; 5.58% in test [6]. The inhibition in [7] came out at 2.55%; in [8], 0.67%; in test [9], 3.79%; in test [10], 0.49%.
Regarding `Fc1cccc(COc2ccc(Nc3ncnc4sc(-c5ccco5)cc34)cc2Cl)c1`, the inhibition is 2.25% in test [1]; -0.19% in [2]; 0.63% in [3]; 5.6% in [4]; 5.83% in test [5]; 4.96% in test [6]. For the same compound, the inhibition in test [7] is 5.36%; in test [8], -0.57%; in test [9], 0.55%; in [10], 0.56%.
On to `c1ccc(COc2ccc(Nc3ncnc4ccc(-c5ccco5)cc34)cc2)cc1`, for which the inhibition was 1.38% in [1]; 0.95% in [2]; 1.6% in test [3]; 4.05% in test [4]; 5.22% in test [5]; 1.07% in test [6]. The inhibition in test [7] was 2.25%; in test [8], -1.26%; in [9], 0.42%; in test [10], 0.63%.
For `CCN1CCC(CC(=O)Nc2n[nH]c3nnc(-c4cccc(F)c4F)cc23)CC1`, the inhibition in [1] stood at 1.15%; in test [2] it was 0.77%; in test [3] it was 1.59%; in [4] it was 5.02%; in test [5], 5.09%; in test [6], 3.86%. Also, the inhibition in test [7] was 4.27%; in test [8] it was 0.56%; in test [9], 0.7%; in test [10] it was 0.39%.
Turning to `CS(=O)(=O)CCNCc1ccc(-c2ccc3ncnc(Nc4ccc(OCc5ccccc5)c(C(F)(F)F)c4)c3c2)o1`, the inhibition stood at 1.46% in test [1]; 0% in test [2]; 0.88% in [3]; 7.15% in [4]; 6.03% in [5]; 5.4% in [6]. Further, the inhibition is 5.06% in test [7], -0.57% in test [8], 1.31% in test [9] and 0.54% in test [10].
For the compound `Nc1nc(-c2cccc(Cl)c2)c(-c2ccc3ncccc3n2)s1`, the inhibition is -0.63% in test [1]; 0.04% in test [2]; 1.47% in [3]; 6.45% in [4]; 11.3% in test [5]; 5.42% in [6]. The inhibition in [7] was 10.1%; in test [8], 1.14%; in [9] it was 3.59%; in test [10], -0.44%.
As to `COc1ccc(-c2nn3ncccc3c2-c2ccnc(Nc3ccc4c(c3)OCCO4)n2)cc1`, the inhibition was -0.07% in [1]; 1.07% in test [2]; 0.37% in [3]; 2.6% in [4]; 6.21% in [5]; 0.91% in test [6]. The inhibition in [7] was 0.83%; in [8], 0.46%; in test [9], -0.36%; in test [10], 0.54%.
Turning to `c1ccc(-c2nc3n(c2-c2ccc4c(c2)OCO4)CCC3)nc1`, the inhibition in test [1] was 1.22%; in [2], -5.85%; in test [3], -0.24%; in [4], 3.66%; in [5] it was 2.79%; in test [6], 1.19%. Besides, the inhibition in test [7] was 0.01%; in test [8], 0.37%; in test [9], 0.72%; in [10], -0.34%.
For the compound `Nc1ncc(-c2cccc(S(N)(=O)=O)c2)c2scc(-c3ccc(F)c(Cl)c3)c12`, the inhibition stood at 2.5% in test [1]; 0.62% in test [2]; 1.05% in [3]; 4.52% in test [4]; 5.24% in [5]; 6.23% in test [6]. The inhibition in test [7] was found to be 6.66%; in [8] it was 0.81%; in test [9], 0.67%; in test [10], 0.52%.
In the case of `N#Cc1c(NC(=O)CN2CCOCC2)sc2c1CCCC2`, the inhibition in test [1] was determined as 1.25%; in [2], 0.47%; in test [3] it was 0.86%; in test [4] it was 6%; in test [5] it was 9.65%; in test [6] it was 5.37%. The inhibition in test [7] was found to be 6.47%; in test [8], 0.03%; in test [9], 0.16%; in test [10], 0.29%.
For the compound `c1cc(-c2cnn3nc(N4CCOCC4)ccc23)nc(NC2CC2)n1`, the inhibition was 7.93% in [1]; 0.49% in test [2]; -0.94% in test [3]; 3.94% in test [4]; 29.5% in test [5]; 6.12% in test [6]. The inhibition is 12.2% in test [7], 0.22% in test [8], 3.37% in test [9] and -0.29% in [10].
With `Nc1nc(-c2ccc(F)cc2)c(-c2ccc3ncccc3n2)s1`, the inhibition in [1] is 0.96%; in [2], 0.84%; in test [3], -0.64%; in test [4] it was 4.41%; in test [5], 7.81%; in test [6] it was 6.3%. The inhibition in test [7] came to 5.79%; in test [8], 0.35%; in test [9], 2.38%; in test [10] it was 0.17%.
`COc1ccc(-c2oc3ncnc(N)c3c2-c2ccc(NC(=O)Nc3cc(C(F)(F)F)ccc3F)cc2)cc1`: the inhibition in [1] was 0.81%; in test [2] it was 1.45%; in test [3], 4.43%; in [4] it was 4.93%; in [5] it was 16.9%; in [6] it was 6.42%. Moreover, the inhibition was 9.75% in [7], -0.3% in test [8], 0.75% in [9] and 0.28% in test [10].
For the compound `CCNC(=O)O[C@H]1CN[C@H](C#Cc2cc3ncnc(Nc4ccc(OCc5cccc(F)c5)c(Cl)c4)c3s2)C1`, the inhibition is 2.03% in test [1]; 0.27% in test [2]; -1.53% in test [3]; 0.81% in test [4]; 0.44% in test [5]; 3.66% in test [6]. Besides, the inhibition in test [7] is 0.88%; in test [8] it was 0.78%; in test [9], 0.26%; in test [10], -0.1%.
